Results on three compounds are retold here after PubChem BioAssay (NCI).

The panel holds about 83,000 compounds, 20% with a hit somewhere; the sample as a whole holds those more often.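 Cells were grown in 96-well plates and exposed to the test compound at a single concentration for 48 hours; results are reported as percent growth, with values below 10 considered active.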 A number with no mark means an inactive call. The source made the active and inactive calls.

This test concerns HL-60(TB) leukemia. Description: NCI-60 one-dose screen, 48 h (100 = growth as untreated, 0 = no growth, -100 = all killed). The conditions noted are these: 10 µM unless noted.
With `COc1ccc(C(=O)C[C@]2(O)C(=O)Nc3c(Cl)ccc(Cl)c32)cc1`, the growth is -6.62% (active).

Take `Cc1cc(C)nc(NC(N)=NCCc2ccccc2)n1`: the growth is 56.9%. The figure for `COc1cc(/C=N/Nc2ccc(Br)cc2)cc(OC)c1OC` is 33%.
